According to PubChem BioAssay:
The source made the active and inactive calls.

Assays:
[1] = small molecules captured by biotinylated probe aFSTL3 – biochemical, small-molecule microarray, fluorescence 635/667, stem cell growth factor project, primary screen (AID 1064); conditions: higher = more signal;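 also: measures binding of the biotinylated anti-FSTL3 antibody to printed compounds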
[2] = binders from COS7 lysate, DM2A8 probe, primary screen, torsin A project, cell lysate, small-molecule microarray, fluorescence 635/667 (AID 1065); conditions: higher = more signal, COS7 lysate expressing mutant human TOR1A
[3] = small molecules captured by biotinylated probe aFGF2 – biochemical, small-molecule microarray, fluorescence 635/667, stem cell growth factor project, primary screen (AID 1067); conditions: higher = more signal;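 also: measures binding of biotinylated aFGF2 protein to printed compounds on slides; z-score merges feature fluorescence and signal-to-noise across triplicate slides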
[4] = small molecules captured by biotinylated probe aFGF10 – biochemical, small-molecule microarray, fluorescence 635/667, stem cell growth factor project, primary screen (AID 1071); conditions: higher = more signal;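 also: score merges 667 nm spot intensity and signal to noise from triplicate slides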
[5] = molecular target: Neurogenic locus notch homolog protein 2 (Homo sapiens) (UniProt Q04721); experiment: small molecules binding Notch2 protein – biochemical, small-molecule microarray, 635 nm fluorescence, stem cell growth factors, primary screen (AID 1073); conditions: higher = more signal
Sequence of Neurogenic locus notch homolog protein 2 (Homo sapiens) (Q04721 whole entry, looked up, canonical isoform): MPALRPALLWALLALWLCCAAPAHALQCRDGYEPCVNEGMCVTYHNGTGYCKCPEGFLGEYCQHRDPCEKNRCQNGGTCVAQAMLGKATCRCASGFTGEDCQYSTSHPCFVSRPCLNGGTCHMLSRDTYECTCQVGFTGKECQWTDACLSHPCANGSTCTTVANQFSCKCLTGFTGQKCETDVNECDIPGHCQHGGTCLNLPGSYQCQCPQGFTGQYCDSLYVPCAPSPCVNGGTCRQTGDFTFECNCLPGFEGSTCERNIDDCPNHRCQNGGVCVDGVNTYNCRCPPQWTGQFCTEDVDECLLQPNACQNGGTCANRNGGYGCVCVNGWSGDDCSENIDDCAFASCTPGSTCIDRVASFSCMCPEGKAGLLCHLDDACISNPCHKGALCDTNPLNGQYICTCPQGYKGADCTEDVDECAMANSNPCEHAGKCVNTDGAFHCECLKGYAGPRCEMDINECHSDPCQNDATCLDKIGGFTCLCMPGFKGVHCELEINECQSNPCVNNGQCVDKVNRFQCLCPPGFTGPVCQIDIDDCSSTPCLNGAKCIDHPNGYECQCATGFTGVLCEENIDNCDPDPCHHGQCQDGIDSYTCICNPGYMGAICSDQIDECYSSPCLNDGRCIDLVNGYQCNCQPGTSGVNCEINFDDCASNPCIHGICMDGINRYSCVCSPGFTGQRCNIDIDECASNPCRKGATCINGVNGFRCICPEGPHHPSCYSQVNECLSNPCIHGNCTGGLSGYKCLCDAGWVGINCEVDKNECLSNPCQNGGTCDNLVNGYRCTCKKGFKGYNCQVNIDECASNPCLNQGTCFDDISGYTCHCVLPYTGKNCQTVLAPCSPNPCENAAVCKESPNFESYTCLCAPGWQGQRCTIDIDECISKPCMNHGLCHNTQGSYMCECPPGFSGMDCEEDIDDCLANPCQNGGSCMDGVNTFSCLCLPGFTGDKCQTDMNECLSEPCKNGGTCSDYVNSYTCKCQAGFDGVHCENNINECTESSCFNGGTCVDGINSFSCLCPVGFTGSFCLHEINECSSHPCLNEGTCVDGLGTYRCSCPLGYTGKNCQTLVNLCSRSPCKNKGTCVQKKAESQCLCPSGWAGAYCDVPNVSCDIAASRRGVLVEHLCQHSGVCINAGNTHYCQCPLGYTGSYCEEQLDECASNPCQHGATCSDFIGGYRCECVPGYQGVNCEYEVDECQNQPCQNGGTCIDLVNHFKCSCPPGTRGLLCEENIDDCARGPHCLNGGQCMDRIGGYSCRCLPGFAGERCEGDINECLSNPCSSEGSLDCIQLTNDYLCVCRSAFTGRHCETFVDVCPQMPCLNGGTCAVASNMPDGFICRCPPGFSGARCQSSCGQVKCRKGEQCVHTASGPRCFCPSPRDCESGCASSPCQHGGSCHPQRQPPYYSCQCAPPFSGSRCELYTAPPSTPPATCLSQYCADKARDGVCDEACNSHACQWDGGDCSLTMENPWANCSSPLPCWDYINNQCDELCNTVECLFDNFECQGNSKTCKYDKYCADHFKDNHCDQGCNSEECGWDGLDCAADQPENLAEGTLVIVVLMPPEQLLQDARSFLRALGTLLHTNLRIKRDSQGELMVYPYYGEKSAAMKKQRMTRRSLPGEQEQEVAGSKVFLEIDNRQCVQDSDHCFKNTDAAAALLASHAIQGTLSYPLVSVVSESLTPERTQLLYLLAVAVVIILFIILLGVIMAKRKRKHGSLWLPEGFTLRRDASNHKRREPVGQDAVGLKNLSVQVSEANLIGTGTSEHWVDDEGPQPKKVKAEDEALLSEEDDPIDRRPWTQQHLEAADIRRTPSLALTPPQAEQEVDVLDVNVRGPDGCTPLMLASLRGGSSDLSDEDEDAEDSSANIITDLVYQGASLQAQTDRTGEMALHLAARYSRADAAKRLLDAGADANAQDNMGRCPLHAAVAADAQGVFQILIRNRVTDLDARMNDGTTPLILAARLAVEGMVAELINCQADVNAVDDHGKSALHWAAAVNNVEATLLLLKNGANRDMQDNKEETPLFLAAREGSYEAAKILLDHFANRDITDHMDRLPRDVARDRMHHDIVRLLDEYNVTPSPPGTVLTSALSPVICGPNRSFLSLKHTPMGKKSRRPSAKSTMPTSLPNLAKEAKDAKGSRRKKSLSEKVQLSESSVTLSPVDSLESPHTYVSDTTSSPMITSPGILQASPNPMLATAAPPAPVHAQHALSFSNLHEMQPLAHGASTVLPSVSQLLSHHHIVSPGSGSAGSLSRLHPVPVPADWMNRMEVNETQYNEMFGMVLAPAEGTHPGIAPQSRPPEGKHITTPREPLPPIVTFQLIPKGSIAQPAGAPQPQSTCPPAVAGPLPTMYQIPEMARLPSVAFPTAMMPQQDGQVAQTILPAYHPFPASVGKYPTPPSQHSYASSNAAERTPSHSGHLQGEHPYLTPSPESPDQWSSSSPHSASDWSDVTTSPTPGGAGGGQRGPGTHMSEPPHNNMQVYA

[6] = molecular target: Pro-neuregulin-1, membrane-bound isoform (Homo sapiens) (UniProt Q02297); experiment: small molecules binding neuregulin-1 protein – biochemical, small-molecule microarray, fluorescence 635/667, psychiatric disease protein project, primary screen (AID 1075); conditions: NRG1 binding, 635 nm fluorescence, higher = more signal;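 also: score combines 667 nm spot fluorescence with signal to noise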
Sequence of Pro-neuregulin-1, membrane-bound isoform (Homo sapiens) (Q02297 whole entry, looked up, the tested form may be a part, canonical isoform): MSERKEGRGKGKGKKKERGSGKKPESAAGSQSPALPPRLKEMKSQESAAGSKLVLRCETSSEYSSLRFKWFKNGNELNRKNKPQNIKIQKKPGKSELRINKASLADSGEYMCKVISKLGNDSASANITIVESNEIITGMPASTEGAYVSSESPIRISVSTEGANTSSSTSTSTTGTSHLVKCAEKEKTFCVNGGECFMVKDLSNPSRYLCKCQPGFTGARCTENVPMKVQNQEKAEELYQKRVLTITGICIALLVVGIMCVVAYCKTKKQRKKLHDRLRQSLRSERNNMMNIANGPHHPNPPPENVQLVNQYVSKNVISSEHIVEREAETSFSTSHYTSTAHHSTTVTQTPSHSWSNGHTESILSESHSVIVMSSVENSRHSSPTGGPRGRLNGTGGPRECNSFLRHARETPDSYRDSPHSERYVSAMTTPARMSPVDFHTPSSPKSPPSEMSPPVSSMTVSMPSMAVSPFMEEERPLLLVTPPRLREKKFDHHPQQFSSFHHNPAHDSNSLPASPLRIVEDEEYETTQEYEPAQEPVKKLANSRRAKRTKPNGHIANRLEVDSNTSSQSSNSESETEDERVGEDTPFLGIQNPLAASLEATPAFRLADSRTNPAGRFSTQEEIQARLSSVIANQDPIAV

[7] = system: Neuregulin-1 EGF-like domain; experiment: small molecules binding NRG1 EGF domain – biochemical, small-molecule microarray, 635 nm fluorescence, primary screen (AID 1081); conditions: higher = more signal;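 also: binding of the protein to compounds printed on small-molecule microarray slides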
[8] = FRG1 expression reporter modulators in myotubes – cell-based, C2C12 myotubes, firefly/Renilla luciferase, luminescence, FRG1 inhibition for FSHD, primary screen (AID 1084); conditions: FRG1 promoter luciferase, higher = more signal, called active from +8 up or from −8 down
[9] = small molecules captured by biotinylated probe aFST – biochemical, small-molecule microarray, fluorescence 635/667, stem cell growth factor project, primary screen (AID 1086); conditions: higher = more signal;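 also: score merges 667 nm fluorescence with signal-to-noise of each printed compound spot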
[10] = binders of probe aHhip on microarray, primary screen, stem cell growth factor project, biochemical, small-molecule microarray, fluorescence 635/667 (AID 1087); conditions: higher = more signal;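 also: score merges spot fluorescence at 667nm with spot signal to noise ratio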
[11] = system: PRMT1 (protein arginine N-methyltransferase 1); experiment: small molecules binding arginine methyltransferase PRMT1 – biochemical, small-molecule microarray, 635 nm fluorescence, primary screen (AID 1088); conditions: higher = more signal;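 also: binding of Prmt1 protein to compounds spotted on small-molecule microarray slides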
[12] = growth effects on S. cerevisiae YJM789 – YJM789 clinical isolate, OD600, 24 h, basal, primary screen (AID 1089); conditions: higher = more signal, called active from +8 up or from −8 down;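 also: growth of clinical yeast isolate S. cerevisiae YJM 789 seeded 1000 cells per well; test concentration not given here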
[13] = S. pombe growth modifiers, basal conditions – strain 972, OD600, 24 h, no modulator, primary screen (AID 1090);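 also: basal condition with compound alone and no growth modifier present; test concentration not given here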; conditions: S. pombe 972 growth, higher = more signal, called active from +8 up or from −8 down
[14] = budding yeast growth modifiers under rapamycin – strain BY4716, OD600, 96 h, primary screen (AID 1091); also: test concentration not given here; conditions: S. cerevisiae BY4716 + rapamycin, higher = more signal, called active from +8 up or from −8 down
[15] = molecular target: Torsin-1A-interacting protein 2 (Homo sapiens) (UniProt Q8NFQ8); experiment: small molecules binding lysate-expressed LULL1 – cell lysate, human LULL1 lysate, 635/667 nm fluorescence, primary screen (AID 1092); conditions: small-molecule microarray, hLULL1 lysate binding, 635 nm fluorescence; higher = more signal;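 also: probe is lysate of COS7 cells overexpressing human LULL1; score merges per-feature 667 nm fluorescence with signal-to-noise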
Sequence of Torsin-1A-interacting protein 2 (Homo sapiens) (Q8NFQ8 whole entry, looked up): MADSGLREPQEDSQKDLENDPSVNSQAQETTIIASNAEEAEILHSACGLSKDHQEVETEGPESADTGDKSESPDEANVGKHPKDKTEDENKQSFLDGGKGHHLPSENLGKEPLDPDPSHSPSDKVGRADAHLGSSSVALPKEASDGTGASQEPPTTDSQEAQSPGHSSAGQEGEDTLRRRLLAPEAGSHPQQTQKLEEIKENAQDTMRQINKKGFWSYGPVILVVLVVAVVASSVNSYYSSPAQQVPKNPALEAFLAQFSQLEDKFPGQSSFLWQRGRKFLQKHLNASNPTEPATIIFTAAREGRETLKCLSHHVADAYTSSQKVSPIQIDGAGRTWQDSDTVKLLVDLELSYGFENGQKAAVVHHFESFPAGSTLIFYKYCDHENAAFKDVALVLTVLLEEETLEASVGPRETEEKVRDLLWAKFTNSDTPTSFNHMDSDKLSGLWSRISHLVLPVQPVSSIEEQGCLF

[16] = optical density change of DRC41 E. coli – strain DRC41, OD650, 24 h, E. coli filamentation project, primary screen (AID 1093);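 also: MC1000 strain lacking acrAB efflux and sulA so SOS filamentation is blocked; test concentration not given here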; conditions: E. coli DRC41 growth, higher = more signal, called active from +8 up or from −8 down
[17] = probe aLefty2 binding to arrayed compounds – biochemical, biotinylated probe, 635/667 nm fluorescence, primary screen (AID 1094); conditions: small-molecule microarray, higher = more signal;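 also: score merges spot fluorescence near 667 nm with spot signal-to-noise ratio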
[18] = system: Noggin (protein binding on small-molecule microarray); experiment: small molecules binding Noggin protein – biochemical, 635/667 nm fluorescence, primary screen (AID 1095); conditions: 635 nm fluorescence, higher = more signal;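 also: score merges 667 nm feature fluorescence with signal to noise over triplicate slides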
[19] = molecular target: Neurogenic locus notch homolog protein 3 (Homo sapiens) (UniProt Q9UM47); experiment: small molecules binding NOTCH3 protein – biochemical, 635/667 nm fluorescence, primary screen (AID 1096); conditions: small-molecule microarray, 635 nm fluorescence, higher = more signal
[20] = probe aEGFR binding to arrayed compounds – biochemical, biotinylated probe, 635/667 nm fluorescence, primary screen (AID 1097); conditions: small-molecule microarray, higher = more signal;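 also: probe is a biotinylated anti-EGFR antibody binding compounds printed on slides; score combines fluorescence near 667 nm and signal to noise of each spot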

SMILES	composite z-score [1]	composite z-score [2]	composite z-score [3]	composite z-score [4]	composite z-score [5]	composite z-score [6]	composite z-score [7]	z-score [8]	composite z-score [9]	composite z-score [10]	composite z-score [11]	z-score [12]	z-score [13]	z-score [14]	composite z-score [15]	z-score [16]	composite z-score [17]	composite z-score [18]	composite z-score [19]	composite z-score [20]
O=C1N(Cc2ccccc2)Cc2ccccc2C[C@@]12COC(c1ccc(OCCCO)cc1)=N2	1.18	0.455	-0.0428	-0.0784	-0.0568	0.605	1.21	-1.58 (inactive)	0.419	0.369	1.38	1.92 (inactive)	-1.05 (inactive)	6.73 (inactive)	1.79	0.615 (inactive)	0.363	0.0489	0.117	-0.0315
CC(C)(C)OC(=O)CC[C@@]1(C(=O)N2CCOCC2)N=C(c2ccc(OCCCO)cc2)O[C@@H]1c1ccccc1CN=[N+]=[N-]	0.12	0.161	0.254	0.674	1.1	1.88	1.31	3.86 (inactive)	0.694	0.186	1.38	-0.335 (inactive)	-0.183 (inactive)	-0.654 (inactive)	3.83	0.675 (inactive)	0.313	1.06	0.985	0.103
COc1ccc([Si](C)(C)[C@@H]2[C@@H](CC(=O)N3Cc4ccccc4C[C@H]3CO)O[C@]3(C(=O)N(Cc4ccc(I)cc4)c4ccccc43)[C@H]2C)cc1	-0.127	0.0826	-0.136	0.184	0.472	0.537	0.909	-2.83 (inactive)	0.259	-0.204	1.57	0.391 (inactive)	0.956 (inactive)	2.07 (inactive)	0.603	2.19 (inactive)	0.0007	1.92	1.1	-0.0982
COc1ccc(C(=O)Nc2ccc(CN3C(=O)[C@]4(O[C@H](CC(=O)N(CCO)Cc5ccccc5)[C@@H]([Si](C)(C)c5ccc(OC)cc5)[C@@H]4C)c4ccccc43)cc2)cc1	-0.284	1.22	-0.0858	0.792	0.271	0.74	1.26	-0.228 (inactive)	0.276	-0.0994	1.54	0.517 (inactive)	1.03 (inactive)	3.41 (inactive)	2.03	1.6 (inactive)	-0.235	1.08	0.565	-0.096
COc1ccc([Si](C)(C)[C@H]2[C@H](CC(=O)N(CCO)Cc3ccccc3)O[C@@]3(C(=O)N(Cc4cccc(N5CCCCC5=O)c4)c4ccccc43)[C@@H]2C)cc1	-0.4	1.12	-0.0557	0.141	0.262	0.535	0.907	-2.71 (inactive)	0.0417	-0.166	1.45	-1.68 (inactive)	-0.0671 (inactive)	2.14 (inactive)	0.876	1.27 (inactive)	-0.0719	0.659	0.604	-0.045
C=CC[C@]1(C(=O)NCC(O)CO)N=C(c2ccc(OCCCO)cc2)O[C@H]1c1ccccc1CN=[N+]=[N-] (stereo not given in full)	1	1.23	-0.0316	0.36	-0.757	0.323	1.23	-0.27 (inactive)	0.267	0.189	1.01	-0.0604 (inactive)	-0.234 (inactive)	-0.83 (inactive)	3.51	0.384 (inactive)	0.239	-0.62	-0.922	-0.0828
C=CCOC(=O)[C@@H]1[C@H]2C(=O)O[C@H](c3ccccc3)[C@H](c3ccccc3)N2[C@H](c2ccc(OCCOC(=O)[C@@H]3C[C@@H]4C(=O)N[C@@H](CC(C)C)C(=O)N4[C@@H]3c3ccc(O)cc3)cc2)[C@@]12C(=O)Nc1ccc(I)cc12	-0.479	0.17	-0.0489	0.325	0.853	0.616	1.29	-0.277 (inactive)	0.4	0.383	1.56	-0.677 (inactive)	1.63 (inactive)	18.2 (active)	1.82	1.16 (inactive)	-0.0321	1.69	1.08	0.105
CN(C)CCCCNC(=O)[C@H]1C[C@H]2C(=O)N[C@@H](CCCCN(C)C)C(=O)N2[C@H]1c1ccc(O)cc1	-0.162	0.857	-0.215	0.301	-0.0742	-0.121	0.763	-0.354 (inactive)	-0.349	-0.16	1.39	-2.61 (inactive)	-0.403 (inactive)	-1.41 (inactive)	-0.237	1.55 (inactive)	-0.192	0.774	0.343	-0.176
CN1C(=O)C2C=CC(C(O)c3ccc(I)cc3)N(N(c3ccccc3)c3ccccc3)C2C1=O (stereo not given)	0.75	-0.272	-0.0507	-0.454	0.333	0.495	-0.0493	0.586 (inactive)	0.428	-0.176	0.364	0.413 (inactive)	1.38 (inactive)	1.45 (inactive)	0.155	-1.07 (inactive)	0.17	-0.569	-0.239	-0.0903
